Compound activity from PubChem BioAssay.
Pf apPOL inh: Pf-apPOL DNA polymerase inhibition; inhibition, % at 10 µM; 0.25% of 210,000 active; Recombinant Pf-apPOL, molecular beacon fluorescence, 1.5 h
mHTT-CaM PPI inh: inhibitors of human mutant huntingtin-calmodulin interaction; P42858; AlphaScreen His-mHTT/GST-CaM binding, luminescence; inhibition, % at 15 µM; 3.6% of 190,000 active; AID 1671202
A number is an active result. Most compounds without a hit are left out; they make up all but 3.6% or so of the library. Rule as the data show it: active = inhibition above about 50%; inactive = the rest.

For CC(=O)c1ccc(OCC(O)CN2CCN(C)CC2)cc1 (stereo not drawn) the results were Pf apPOL inh inactive and mHTT-CaM PPI inh inactive.
For Oc1ccc2c(c1)c(-c1ccccc1)nn2-c1ccccc1 the results were Pf apPOL inh inactive and mHTT-CaM PPI inh 55.0.
Screening COc1ccc(C(CC(=O)N2CCN(c3ccccc3)CC2)c2c(OC)cc(OC)c3ccc(=O)oc23)cc1 (stereo not drawn) returned Pf apPOL inh inactive and mHTT-CaM PPI inh 56.
Screening Cc1ccc(C(=O)Nc2ccc(F)c(Cl)c2)c(Cl)c1 returned Pf apPOL inh inactive and mHTT-CaM PPI inh inactive.
`COc1ccc(S(=O)(=O)Nc2ccc(Nc3ccccc3)cc2)cc1` gave Pf apPOL inh inactive and mHTT-CaM PPI inh 89.
CC(C)(C)c1ccc(OCCCC(=O)Nc2ncn[nH]2)cc1 was read as Pf apPOL inh inactive and mHTT-CaM PPI inh inactive.
COc1ccc(C2CC(c3ccccc3)Nc3nnnn32)cc1 (stereo not drawn) was read as Pf apPOL inh inactive and mHTT-CaM PPI inh inactive.
Screening COc1ccc(C2CN(S(=O)(=O)c3cccc(C#N)c3)CCN2C)cc1 (stereo not drawn) returned Pf apPOL inh inactive and mHTT-CaM PPI inh inactive.
O=C(Cn1cnc2c(-c3ccccc3)csc2c1=O)Nc1ccc(Cl)cc1 was read as Pf apPOL inh inactive and mHTT-CaM PPI inh inactive.
For O=C(NCc1ccccc1Cl)C1CCN(C(=O)Nc2cccs2)CC1 the results were Pf apPOL inh inactive and mHTT-CaM PPI inh 58.1.
`COc1ccc(-c2nnc3c4cnn(C)c4ncn23)cc1` gave Pf apPOL inh inactive and mHTT-CaM PPI inh inactive.
For COc1ccc(-c2c3c(=O)n(C)c(=O)n(C)c3cn2Cc2ccccc2)cc1 the results were Pf apPOL inh inactive and mHTT-CaM PPI inh inactive.
Screening COCC(=O)NC1CCc2[nH]c3c(C)cccc3c2C1 (stereo not drawn) returned Pf apPOL inh inactive and mHTT-CaM PPI inh inactive.
`CCOC(=O)N1CCC2(CC1)N=C(c1cc(Cl)ccc1O)CC(c1ccccc1)N2` (stereo not drawn) gave Pf apPOL inh inactive and mHTT-CaM PPI inh inactive.
COc1cccc2c1OC(C)(C)N1N=C(c3ccco3)CC21 (stereo not drawn) was read as Pf apPOL inh inactive and mHTT-CaM PPI inh 55.
COc1cccc(CNC(=O)C2CCN(c3nccc(C)n3)CC2)c1 was read as Pf apPOL inh inactive and mHTT-CaM PPI inh inactive.
For Oc1ccc(Nc2nc(NCc3ccco3)c3ccccc3n2)cc1 the results were Pf apPOL inh inactive and mHTT-CaM PPI inh 53.4.
Screening CCCc1noc(-c2cccnc2N2CCCN(C(=O)c3ccc(Cl)cc3)CC2)n1 returned Pf apPOL inh inactive and mHTT-CaM PPI inh inactive.
CC(NC(=O)C1CC1)c1nc(-c2cccc(Cl)c2)no1 (stereo not drawn) was read as Pf apPOL inh inactive and mHTT-CaM PPI inh inactive.
For CN(CCNC(=O)CC1CCN(C(=O)C2CCCCC2)CC1)Cc1ccccc1 the results were Pf apPOL inh inactive and mHTT-CaM PPI inh inactive.
CC(C)COc1ccc2c(c1)Sc1ccccc1N2CCN(C)C was read as Pf apPOL inh inactive and mHTT-CaM PPI inh 93.
`COc1ccc(Cl)cc1NC(=O)CSc1nccn1-c1cccc(C)c1C` gave Pf apPOL inh inactive and mHTT-CaM PPI inh 56.
Screening COc1ccc(C2Nc3c(Cl)cccc3C3C=CCC32)cc1[N+](=O)[O-] (stereo not drawn) returned Pf apPOL inh inactive and mHTT-CaM PPI inh 52.
For Cc1ccc(C)n1-c1ccc(Br)cc1 the results were Pf apPOL inh inactive.
Screening COc1ccc(-c2[nH]ncc2Oc2ccc(Cl)cc2)c(O)c1 returned Pf apPOL inh inactive and mHTT-CaM PPI inh 66.
Screening O=C(NC(Nc1cccc([N+](=O)[O-])c1)C(Cl)(Cl)Cl)c1cccc([N+](=O)[O-])c1 (stereo not drawn) returned Pf apPOL inh inactive and mHTT-CaM PPI inh 54.0.
`Fc1ccc(-c2nc3ccccc3[nH]2)cc1` gave Pf apPOL inh inactive and mHTT-CaM PPI inh inactive.
COCCCNC(=O)CC1CCN(C(=O)c2cc(OC)c(OC)c(OC)c2)CC1 was read as Pf apPOL inh inactive and mHTT-CaM PPI inh inactive.
`COc1ccc(C2C3=C(CCCC3=O)Nc3nc(-c4cccc(C)c4)nn32)cc1OC` (stereo not drawn) gave Pf apPOL inh inactive and mHTT-CaM PPI inh 86.
`O=C(c1ccccc1)N1CC(C(=O)N2CCCC2)C2(CCCCC2)C1` (stereo not drawn) gave Pf apPOL inh inactive and mHTT-CaM PPI inh inactive.
For CCN(CC)C(=O)CC(c1ccc(N(C)C)cc1)c1c(OC)cc(OC)c2c(-c3ccccc3)cc(=O)oc12 (stereo not drawn) the results were Pf apPOL inh inactive and mHTT-CaM PPI inh inactive.
Screening O=C(c1nc2ccccc2s1)N(Cc1cccnc1)c1nc2c(F)cc(F)cc2s1 returned Pf apPOL inh inactive and mHTT-CaM PPI inh inactive.
For N#Cc1c(SCC(=O)C23CC4CC(CC(C4)C2)C3)sc2c(O)cc(=O)[nH]c12 the results were mHTT-CaM PPI inh inactive.
Screening Cc1oc(C(=O)O)cc1COc1cccc2cccnc12 returned Pf apPOL inh inactive and mHTT-CaM PPI inh 74.
`CCN1c2ccccc2C(=O)NC12CCN(C(=O)c1ccccc1Cl)CC2` gave Pf apPOL inh inactive and mHTT-CaM PPI inh inactive.
CCn1ncc(Cl)c1C(=O)N1CCCC1c1ccc(OC)cc1 (stereo not drawn) was read as Pf apPOL inh inactive and mHTT-CaM PPI inh inactive.
Screening CCN1C(=O)/C(=C2\C=Cc3ccccc3N2CC)SC1=Nc1ccccc1 returned Pf apPOL inh inactive and mHTT-CaM PPI inh 97.
Screening O=C(Nc1nnc2ccccn12)c1ccc(C(F)(F)F)cc1 returned Pf apPOL inh inactive and mHTT-CaM PPI inh inactive.
For COc1ccc(S(=O)(=O)NCCSc2ccc(Cl)cc2)cc1 the results were Pf apPOL inh inactive and mHTT-CaM PPI inh inactive.
`Cc1cc(C)cc(S(=O)(=O)N2CCCC(C)(C(=O)NCc3ccc(F)cc3)C2)c1` (stereo not drawn) gave Pf apPOL inh inactive and mHTT-CaM PPI inh 51.7.
CSc1cccc(NC(=O)CN2C(=O)NC3(CCCCC3)C2=O)c1 was read as Pf apPOL inh inactive and mHTT-CaM PPI inh inactive.
`CCc1ccc(C=C2SC(=O)N(CC(=O)Nc3nccs3)C2=O)cc1` gave Pf apPOL inh inactive and mHTT-CaM PPI inh inactive.
For COc1cccc(C(=O)N2CCC(c3noc(-c4cccc(OC)c4)n3)CC2)c1 the results were Pf apPOL inh inactive and mHTT-CaM PPI inh inactive.
Screening O=C1C2CCCCC2C(=O)N1c1ccc(NCc2ccc(Cl)cc2)c([N+](=O)[O-])c1 (stereo not drawn) returned Pf apPOL inh inactive and mHTT-CaM PPI inh inactive.
Screening COc1cc(OC)c(/C=C2\C(=O)NC(=O)N(c3ccccc3C)C2=O)c(OC)c1 returned Pf apPOL inh inactive and mHTT-CaM PPI inh inactive.
`COc1cc(SC)ccc1C(=O)n1nnc2ccccc21` gave Pf apPOL inh inactive and mHTT-CaM PPI inh 91.
`CC1(C)C2CCC1(C)C(OCC(O)CN1CCN(c3ccccc3F)CC1)C2` (stereo not drawn) gave Pf apPOL inh inactive and mHTT-CaM PPI inh inactive.
Screening C=C1CCN([C@@H](Cc2ccccc2)C(=O)NCc2ccc(Cl)c(Cl)c2)S(=O)(=O)c2ccccc21 returned Pf apPOL inh inactive and mHTT-CaM PPI inh inactive.
`Nc1nnnn1CC(=O)N(c1cccc(Cl)c1)C1(C(=O)Nc2ccccc2)CCCCC1` gave Pf apPOL inh inactive and mHTT-CaM PPI inh inactive.
